In ChEMBL document CHEMBL3988442, “University of Dundee, Small-Polar-MMV Screening Library” (2021) one finds Percent Effect data, which are given here for 54 compounds.

Several values for one entry are separate records, joined by “and”; a condition that tells them apart may be missing. Identical values can stand only once. Screen size: about 67,000 compounds; about 40 (0.06%) showed an effect of 50% or more. Shown is part of a subset that was picked to be rich in strong results.

The assay has as its target T1, Coenzyme A biosynthesis bifunctional protein CoaBC (Mycobacterium tuberculosis (strain ATCC 25618 / H37Rv)) (UniProt P9WNZ1).
T1 sequence (whole entry): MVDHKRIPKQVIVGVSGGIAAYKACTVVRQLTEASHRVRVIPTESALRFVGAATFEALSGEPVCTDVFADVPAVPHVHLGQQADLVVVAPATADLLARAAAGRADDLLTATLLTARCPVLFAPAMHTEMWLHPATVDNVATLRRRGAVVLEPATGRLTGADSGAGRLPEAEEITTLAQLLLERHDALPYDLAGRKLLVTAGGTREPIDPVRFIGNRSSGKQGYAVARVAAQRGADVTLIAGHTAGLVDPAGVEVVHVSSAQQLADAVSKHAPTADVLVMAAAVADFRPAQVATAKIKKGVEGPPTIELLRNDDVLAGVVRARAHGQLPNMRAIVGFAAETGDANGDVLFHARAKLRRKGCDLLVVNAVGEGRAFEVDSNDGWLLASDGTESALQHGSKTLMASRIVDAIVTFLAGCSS
Nature of the assay: Biomol Green assay for MtCoaBC inhibitor, OD650 read. Type of assay: functional. Also on record: scale not given: in the data most compounds retested in dose-response had high values. Particulars: 30 µM.
For `O=C(NC1CC1)[C@@H]1CCO[C@@H]2CCN(Cc3ccsc3)C[C@H]21`, the Percent Effect is 8.23%. With `COc1ccc(CCC2CCCN(CC(=O)O)C2)cc1` (centres undefined) the figure was 0.988%. In the case of `CN(Cc1cccnc1)C1COC2(CCN(Cc3nccs3)CC2)C1` (centres undefined), the Percent Effect was 1.85%. For `COc1cc(C2CC(=O)c3c(O)cc(O)cc3O2)ccc1O` (centres undefined), the Percent Effect worked out at 7%. Then `COc1cccc(CN2C[C@H]3CC[C@H]2C3)c1OCCN1CCOCC1`, with 4.29%; and `Cc1ccc(CN2CCC3(CC2)CC3CN(C)Cc2cccnc2)o1` (centres undefined), with -31.5%. As to `CC(C)CC(=O)N1CC[C@@H]2CN(CC(=O)N(C)C)S(=O)(=O)[C@@H]2CC1`, the Percent Effect is 2.32%. With `COc1ccc(CN2CCCC2)cc1Oc1ccc(NC(C)=O)cc1` the figure was 1.65%. Then `COCc1cccc(C(=O)N2C[C@H]3CC[C@@H]2CN(Cc2cscn2)C3)n1`, with 1.53%; and `O=S(=O)(CCCn1cncn1)Cc1ccccc1Cl`, with 0%; and `O=C(NCC1CCOCC1)[C@@H]1C[C@@H]2[C@@H](CCN2Cc2ccoc2)O1`, with 2.96%. Then `c1cnc(N2CCO[C@H]3[C@H](OCC4CCOCC4)CC[C@@H]32)nc1`, with 1.73%; and `Cc1nc(-c2ccc(CC(=O)N3CCNC(=O)C3)cc2)cs1`, with -8.27%. Regarding `COc1cc(CNC2CCc3nc(C)nn3C2)cc2c1OCCO2` (centres undefined), the Percent Effect was -5.17%. With `c1cc(COC[C@@]23CCC[C@@H]2CN(C2CCOCC2)C3)ccn1` the figure was 6.42%; with `CCc1ncncc1C(=O)NCCNS(=O)(=O)c1ccc(C)cc1`, 3.17% and 20.9%; with `CN(Cc1nnc2n1CCC2)S(=O)(=O)c1ccc(Br)cc1Cl`, -1.49%. With `CN(C)c1ncc2c(n1)CN(C1CC(C)(C)NC(C)(C)C1)C2=O` the figure was 0.231%; with `COc1cccc(S(=O)(=O)N2CCN(C)[C@@H]3CS(=O)(=O)C[C@@H]32)c1`, -2.92%.

Turning to `Cc1cc(CN2CCCC2)cc(Oc2ccc3c(c2)CC(CN)O3)c1` (centres undefined), the Percent Effect is 3.85%. Then `O=C([C@@H]1C[C@@H]2CCN(c3cccc(F)c3)C[C@H]2O1)N1CCCC1`, with -8.02%; and `COCc1nc2cc(NCc3cc[nH]n3)ccc2o1`, with 10.3%; and `Cc1cnc(N2CCN(C)CC2)nc1-c1ccnn1C`, with 5.03%. As to `Cc1nc(CN2CC[C@H]3[C@@H]2CCC(=O)N3c2cnn(C)c2)cs1`, the Percent Effect was -3.58%. Then `CN1[C@H](Cn2cccn2)C[C@@H]2CN(Cc3cccs3)CC[C@@H]21`, with 5.67%. Regarding `Cc1ccc(-n2c(COCC(=O)O)nc3c(C)cccc32)nc1`, the Percent Effect is 5.78%.

As for `COCCC(Cc1cccc(Br)c1)C(=O)N(C)C` (centres undefined), the Percent Effect is -3.54%.

Take `Cc1noc([C@H]2C[C@@H]3CCN(CC4CCOCC4)C[C@H]3O2)n1`: the Percent Effect is 14.2%. Turning to `CC1CCN(C[C@H]2CN3CC[C@H]2C[C@@H]3CNC(=O)c2ccco2)CC1`, the Percent Effect was -15.2%.

Consider `O=C(c1ccncc1)N1C[C@@H](OCc2cccnc2)[C@H]2OCCC[C@H]21`, for which the Percent Effect worked out at 4.2%. With `CC(C)N(Cc1ccc(Cl)c(Cl)c1)C(=O)Cn1cncn1` the figure was 5.66%; with `O=C(O)c1cc(-n2cc3c(n2)CCC3)cc(S(=O)(=O)N2CCOCC2)c1`, -5.92%; with `Cc1noc(C)c1C(=O)N1CC[C@H]2C[C@@H](c3ccncn3)O[C@@H]2C1`, -0.386%. With `Cc1nc(-c2ccc(CC(=O)N3CCN(C(=O)C4CC4)CC3)cc2)cs1` the figure was -8.67%; with `Cc1nnc(N2C[C@H](Oc3ccccn3)[C@H]3OCCC[C@H]32)s1`, 4.91%. With `Cc1cccc(CN2C[C@H]3CCC[C@@]3(COCc3csc(C)n3)C2)n1` the figure was 3.06%; with `O=C(NCCc1cccs1)[C@H]1CO[C@H]2CCN(C3CCC3)C[C@H]2C1`, 6.17%; with `O=C(NCCC(=O)N1CCCC1)c1cccnc1`, 0.943%.

Regarding `O=C(NCC1CC1)[C@@H]1CCO[C@@H]2CCN(c3ncccn3)C[C@@H]21`, the Percent Effect was 0.323%. Then `CC(=O)N1[C@H](Cn2cncn2)C[C@@H]2CN(c3ccc(C)nn3)CC[C@@H]21`, with 6.82%; and `O=C1CC[C@H]2CN(c3ncc(F)cn3)CC[C@H]2N1CCc1c[nH]cn1`, with -3.02%; and `O=S(=O)(CCCn1cncn1)Cc1ccc(F)cc1Cl`, with 96.3% and 94.5%. With `COc1ccc(CN2C[C@H]3CCC[C@@H](CN(C)C4CC4)[C@H]3C2)cn1` the figure was -25.8%; with `Cc1occc1C(=O)N1C[C@H]2CCCC(OCc3cccnc3)[C@H]2C1` (some centres undefined), 7.49%.

Take `CCOCCN1CCN(CCc2ccc3c(c2)CCO3)CC1`: the Percent Effect is -14.1%. For the compound `CN(C)C(=O)CN1C[C@@H]2CC[C@H](C1)N(C/C=C/c1ccc(F)cc1)C2`, the Percent Effect was -5.7%. Then `O=C1CO[C@@H]2CNC[C@H]2N1CC1CC1`, with 0%; and `CC(C)CCN1C[C@H]2C[C@H](C(=O)N3CCCC3)[C@@H](C1)O2`, with 1.46%; and `COc1cccc(CC(=O)N2CC[C@H]3[C@@H]2CCC(=O)N3C)c1`, with -4.44%.

Consider `COc1ccc(CN2CCCC2)cc1Oc1ccc2c(c1)CC(CN)O2` (centres undefined), for which the Percent Effect is 4.1%. With `COc1cc(N2CC[C@@H]3O[C@H](C(=O)NCC4CC4)C[C@@H]32)ncn1`, the Percent Effect was -0.37%. Take `CN(C)c1ncc(C(=O)N2C[C@H]3C[C@H](Oc4ccccc4)C[C@H]3C2)cn1`: the Percent Effect worked out at 12.4%. Then `O=C1N[C@@H]2CCN(C(=O)C3CCC3)[C@@H]2C(=O)N1c1ccc(F)cc1`, with 0.226%.

In the case of `c1cnn([C@@H]2CN(Cc3nccs3)[C@@H]3CCCO[C@@H]32)c1`, the Percent Effect came to 2.08%.
